Inconclusive results are not listed. Active and inactive are the calls of the source. Unless noted, calls follow the shape of the dose curve; as a rule, active = well fitted curve in the direction sought with a large enough effect; inconclusive = small, poorly fitted or top-dose-only effect, or another doubt; inactive = no such curve, though single readings can be large; an effect the other way counts as inactive or inconclusive.
Experiments:
[1] = biological target: Cytochrome P450 1A2 (Homo sapiens) (UniProt P05177); assay: p450-cyp1a2 (AID 410; calls by dose curve;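 also: -100% = full effect of reference inhibitor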)
Cytochrome P450 1A2 (Homo sapiens), sequence (P05177 whole entry, looked up): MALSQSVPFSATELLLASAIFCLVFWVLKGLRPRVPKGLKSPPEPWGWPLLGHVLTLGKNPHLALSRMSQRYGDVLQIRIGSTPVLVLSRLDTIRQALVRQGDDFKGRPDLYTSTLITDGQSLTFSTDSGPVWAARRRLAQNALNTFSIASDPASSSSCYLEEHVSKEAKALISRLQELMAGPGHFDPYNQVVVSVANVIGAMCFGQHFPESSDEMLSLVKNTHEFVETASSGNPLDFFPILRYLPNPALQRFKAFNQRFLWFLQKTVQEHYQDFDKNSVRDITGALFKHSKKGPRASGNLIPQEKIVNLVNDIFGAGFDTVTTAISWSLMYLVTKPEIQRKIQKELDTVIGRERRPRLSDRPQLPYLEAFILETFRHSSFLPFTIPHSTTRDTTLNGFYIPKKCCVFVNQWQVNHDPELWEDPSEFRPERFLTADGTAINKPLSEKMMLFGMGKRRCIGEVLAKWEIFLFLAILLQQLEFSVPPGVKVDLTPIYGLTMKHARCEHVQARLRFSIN
Outline: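 O-Demethylation of luciferin 6' methyl ether by human CYP1A2 is monitored as luciferase luminescence. Substrate sits at Km (100uM); enzyme is 20nM. Values are scaled to 57 uM furafylline as maximal inhibition.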

[2] = NFAT Signaling Pathway (AID 444; active = well fitted curve in either direction with a large enough effect, not every such curve was filed as active;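 also: carbachol stimulus at about its EC50 of 1 µM final; % is scaled to controls: 0 for no effect and ±100 for the full control effect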); settings: Jurkat NFAT-bla M1, carbachol, beta-lactamase ratio, 5 h; at 38 µM (top of the series)
Outline: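 Jurkat cells carrying an NFAT-driven β-lactamase reporter and co-transfected muscarinic M1 receptor were treated with compound plus carbachol (1 uM final, an EC50 level) for 5 h at 37 °C. CCF4 loading followed for 1 h at RT; 460/530 nm ratio gave %activity.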

[3] = Stat Signaling Pathway (AID 446; active = well fitted curve in either direction with a large enough effect, not every such curve was filed as active;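 also: ME-180 cervical cancer cells given 40 pM IL-6 alongside compound; SIE-controlled beta-lactamase reporter measured as 460/530 nm FRET emission ratio; % is scaled to controls: 0 for no effect and ±100 for the full control effect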)
Outline: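 FRET read-out (405 nm excitation, 460/530 nm emission) of a beta-lactamase reporter under a STAT-inducible element in ME-180 cervical carcinoma cells. Cells with compound receive 40 pM IL-6 for 5 h. Values are normalised to AC90 stimulation and AC90 JAK-inhibitor controls.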

[4] = biological target: Glucocorticoid receptor (Homo sapiens) (UniProt P04150); assay: GR-GFP Redistribution (AID 450;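 active = compounds whose dose series gives a full or clear partial fitted curve of increased nuclear translocation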; also: potency is read from the fitted curve at half-maximal effect); settings: U2OS GR-GFP nuclear translocation, laser cytometry, 2 h
Glucocorticoid receptor (Homo sapiens), sequence (P04150 whole entry, looked up, the tested form may be a part): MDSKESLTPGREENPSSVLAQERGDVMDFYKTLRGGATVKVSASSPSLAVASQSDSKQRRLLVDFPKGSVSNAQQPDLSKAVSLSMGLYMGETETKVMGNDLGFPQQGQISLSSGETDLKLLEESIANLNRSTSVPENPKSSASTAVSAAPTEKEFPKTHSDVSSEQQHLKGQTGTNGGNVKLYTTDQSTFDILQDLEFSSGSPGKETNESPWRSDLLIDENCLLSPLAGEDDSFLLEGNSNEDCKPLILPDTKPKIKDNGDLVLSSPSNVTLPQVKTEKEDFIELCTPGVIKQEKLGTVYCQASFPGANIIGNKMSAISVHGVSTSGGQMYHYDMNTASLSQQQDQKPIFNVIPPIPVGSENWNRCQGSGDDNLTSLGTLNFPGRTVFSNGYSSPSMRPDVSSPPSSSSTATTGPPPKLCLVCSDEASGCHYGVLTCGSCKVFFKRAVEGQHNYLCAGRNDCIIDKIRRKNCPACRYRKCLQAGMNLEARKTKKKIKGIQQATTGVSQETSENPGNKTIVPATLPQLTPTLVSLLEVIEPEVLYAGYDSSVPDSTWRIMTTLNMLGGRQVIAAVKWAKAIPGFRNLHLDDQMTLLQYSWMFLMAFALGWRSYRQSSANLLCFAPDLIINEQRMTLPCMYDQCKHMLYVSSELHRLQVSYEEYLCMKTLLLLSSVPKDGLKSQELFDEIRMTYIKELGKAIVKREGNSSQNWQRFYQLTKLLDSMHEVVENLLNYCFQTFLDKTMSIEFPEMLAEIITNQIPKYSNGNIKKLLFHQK

[5] = biological target: Glucocorticoid receptor (Homo sapiens) (UniProt P04150); assay: GR-EFC Redistribution (AID 451; calls by dose curve; also: potency is read from the fitted curve at half-maximal effect); settings: CHO-K1 GR-EFC translocation, beta-gal luminescence, 2 h
Outline: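 CHO-K1 cells stably expressing nuclear-localized β-gal enzyme acceptor and GR fused C-terminally to the enzyme donor fragment; ligand-driven nuclear translocation restores β-gal by complementation. Compounds titrated up to 46 uM final, 2 h at 37 °C; luminescence read.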

[6] = qHTS Assay for Identification of Small Molecule Agonists for Hypoxia Response Element Signaling Pathway (AID 914; active = well fitted activation curve with a large enough effect in the signal ratio, with a control signal flat, not every such curve was filed as active; the % refers to the signal ratio; also: % of control where 0% means no effect); settings: ME-180 HRE-bla reporter, beta-lactamase ratio, CoCl2, 17 h; activation: stronger effect = higher value
Outline: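 ME-180 cells carrying an HRE-driven beta-lactamase reporter were treated with compounds in a titration series plus an EC50 level of CoCl2 for 17 h at 37 degrees Celsius; CCF4 readout as the 460nm/530nm ratio gave AC50 values.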

[7] = biological target: Muscarinic acetylcholine receptor M1 (Rattus norvegicus) (UniProt P08482); assay: qHTS Assay for Antagonists of Acetylcholine Muscarinic M1 Receptor: Kinetic Measurement of Intracellular Calcium Response (AID 943);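 also: Fluo-4 calcium signal as peak divided by basal fluorescence over 4 min; nearly all actives have a fitted effect of over 75% in size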
Muscarinic acetylcholine receptor M1 (Rattus norvegicus), sequence (P08482 whole entry, looked up): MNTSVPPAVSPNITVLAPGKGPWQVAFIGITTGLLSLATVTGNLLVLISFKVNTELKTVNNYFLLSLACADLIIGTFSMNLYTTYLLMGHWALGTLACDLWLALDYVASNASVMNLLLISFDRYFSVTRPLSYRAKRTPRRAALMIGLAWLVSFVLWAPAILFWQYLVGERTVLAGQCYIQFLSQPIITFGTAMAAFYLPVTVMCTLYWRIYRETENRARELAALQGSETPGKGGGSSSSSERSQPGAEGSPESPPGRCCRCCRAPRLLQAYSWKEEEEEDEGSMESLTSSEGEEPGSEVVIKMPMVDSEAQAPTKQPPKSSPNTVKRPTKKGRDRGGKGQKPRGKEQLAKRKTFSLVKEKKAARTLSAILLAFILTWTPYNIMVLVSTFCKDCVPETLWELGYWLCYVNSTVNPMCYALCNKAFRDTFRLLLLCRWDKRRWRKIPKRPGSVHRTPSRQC
Outline: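 Antagonism is measured as inhibition of the carbachol-evoked calcium rise in CHO cells transfected with rat M1. Cells are dye-loaded, exposed to compound for 10 min, then stimulated with 100 nM carbachol (EC80).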

[8] = biological target: Pyruvate kinase (Leishmania mexicana) (UniProt Q27686); assay: qHTS Validation Assay for Inhibitors of Leishmania Mexicana Pyruvate Kinase (AID 945);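 also: 0% = DMSO only neutral control wells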
Outline: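 LmPYK E451W 0.2 nM; 0.5 mM PEP, 0.1 mM ADP, 7 mM MgCl2, 50 mM KCl, imidazole pH 7.2, 0.01% Tween 20, 0.05% BSA; 1 h RT; PKLight luminescence; DMSO-normalized.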

[9] = biological target: Pyruvate kinase PKM (Homo sapiens) (UniProt P14618); assay: qHTS Assay for Activators of Human Muscle Pyruvate Kinase (AID 954; active = well fitted curve in the direction sought with a large enough effect, not every such curve was filed as active;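 also: 0% = uninhibited enzyme and -100% = no enzyme or full thiadiazolimine inhibition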)
Pyruvate kinase PKM (Homo sapiens), sequence (P14618 whole entry, looked up): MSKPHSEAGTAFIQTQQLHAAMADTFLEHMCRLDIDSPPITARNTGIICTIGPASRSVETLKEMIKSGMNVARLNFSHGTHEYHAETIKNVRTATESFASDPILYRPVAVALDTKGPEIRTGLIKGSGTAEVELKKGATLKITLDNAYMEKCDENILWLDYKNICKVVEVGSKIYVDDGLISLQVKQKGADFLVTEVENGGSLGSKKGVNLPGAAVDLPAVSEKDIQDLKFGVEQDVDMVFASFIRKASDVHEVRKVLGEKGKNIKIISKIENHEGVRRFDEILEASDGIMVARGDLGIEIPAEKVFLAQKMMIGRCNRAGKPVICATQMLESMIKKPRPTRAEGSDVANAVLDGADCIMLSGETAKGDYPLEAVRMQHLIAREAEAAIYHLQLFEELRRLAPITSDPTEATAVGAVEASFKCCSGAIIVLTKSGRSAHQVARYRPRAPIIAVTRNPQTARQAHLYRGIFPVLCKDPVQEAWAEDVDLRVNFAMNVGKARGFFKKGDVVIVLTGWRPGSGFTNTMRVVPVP
Outline: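 ATP production by PKM2 detected via luciferase luminescence after 1 h room-temperature reaction (0.1 nM enzyme, PEP at Km 0.5 mM, ADP 0.1 mM, pH 7.2 imidazole buffer). Inhibition scaled to no-enzyme control; activation referenced to 0.3 nM enzyme wells.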

[10] = biological target: Alpha-galactosidase (Coffea arabica) (UniProt Q42656); assay: Counterscreen for Glucocerebrosidase Inhibitors: qHTS Assay for Coffee Bean alpha-Galactosidase at pH 4.5 (AID 957);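 also: plate controls were enzyme alone for no effect and no enzyme for full effect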
Alpha-galactosidase (Coffea arabica), sequence (Q42656 whole entry, looked up): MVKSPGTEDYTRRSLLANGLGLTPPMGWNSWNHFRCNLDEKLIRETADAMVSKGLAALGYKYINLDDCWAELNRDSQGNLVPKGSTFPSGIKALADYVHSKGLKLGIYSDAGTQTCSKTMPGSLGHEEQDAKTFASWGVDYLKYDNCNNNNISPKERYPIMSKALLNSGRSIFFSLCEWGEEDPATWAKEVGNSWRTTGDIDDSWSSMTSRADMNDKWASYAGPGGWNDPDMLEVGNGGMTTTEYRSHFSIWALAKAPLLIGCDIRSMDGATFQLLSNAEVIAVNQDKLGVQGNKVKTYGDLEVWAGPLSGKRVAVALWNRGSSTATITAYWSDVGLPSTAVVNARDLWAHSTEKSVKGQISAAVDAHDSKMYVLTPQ
Outline: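 Enzyme is added first (2 nM final), then compounds titrated from 0.7 nM to 77 uM, then 80 uM 4-methylumbelliferyl alpha-D-galactopyranoside; after 20 min at room temperature a pH 10 NaOH/glycine stop precedes fluorescence reading at 365/440 nm.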

[11] = biological target: Alpha-galactosidase A (Homo sapiens) (UniProt P06280); assay: Counterscreen for Glucocerebrosidase Inhibitors: qHTS Assay for Human alpha-Galactosidase at pH 4.5 (AID 992); also: 0% is about no effect
Outline: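 Fluorogenic 1536-well qHTS at pH 4.5 (citrate, Tween-20): 2 nM enzyme, 80 uM 4-MU-alpha-galactoside, 20 min room temperature, NaOH/glycine stop. Titration 0.7 nM to 77 uM, data normalized to no-enzyme and full-activity controls, Hill-fitted AC50.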

[12] = biological target: alpha-glucosidase (Oryza sativa, rice) (UniProt Q653V4); assay: Counterscreen for Glucocerebrosidase Inhibitors: qHTS Assay for Rice alpha-Glucosidase at pH 5.0 (AID 997);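 also: 0% = full activity with enzyme and -100% = basal without enzyme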
Outline: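 Endpoint fluorogenic assay at pH 5.0: compounds (0.7 nM to 77 uM) titrated against 4 nM rice enzyme and 400 uM 4-MU-alpha-glucoside for 20 min at room temperature; NaOH/glycine stop, read ex 365/em 440 nm, Hill-fitted AC50.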

[13] = biological target: Alpha-galactosidase (Coffea arabica) (UniProt Q42656); assay: Counterscreen for Glucocerebrosidase Inhibitors: qHTS Assay for Coffee Bean alpha-Galactosidase at pH 5.9 (AID 998);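 also: plate controls were uninhibited enzyme for no effect and no-enzyme basal signal for full effect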
Outline: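 In 50 mM citric acid pH 5.9 with 0.005% Tween-20, coffee bean enzyme hydrolyses 80 uM 4-MU alpha-D-galactopyranoside over 20 min at RT. Activity is normalized to controls; AC50 comes from Hill-modelled concentration-response data.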

[14] = Validation of Assay for Modulators of Lamin A Splicing (AID 1459; active = well fitted curve in the direction sought with a large enough effect in the signal ratio; the % refers to the signal ratio;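 also: cells exposed to compound for two days before reading; 0% is about no effect; ratio rise marks activators and ratio drop marks inhibitors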)
Outline: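 S3 HeLa cells stably expressing a lamin A-EGFP splicing minigene and DsRed2 were seeded at 600 cells/well in Opti-MEM with 2% FBS, pin-dosed, and incubated 48 hrs at 37 °C, 5% CO2. Laser-scanning cytometry (488 nm) gave GFP/RFP total intensity ratio.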

[15] = qHTS Assay for Lipid Storage Modulators (AID 1519; calls by dose curve); settings: Drosophila S3 cells, BODIPY lipid droplet/cell ratio, laser cytometry, cells loaded with oleic acid
Outline: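 Cells seeded at 5,000 per well were treated with compounds over a concentration series and loaded with oleic acid (400 uM, as added). Lipid droplet fluorescence (488 nm excitation, 500-530 nm channel) was read by laser-scanning cytometry and normalized to 20 uM Triacsin C.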

[16] = biological target: DNA repair nuclease/redox regulator APEX1 (Homo sapiens) (UniProt P27695); assay: qHTS Validation Assay for Inhibitors of the Human Apurinic/apyrimidinic Endonuclease 1 (APE1) (AID 1705;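 also: TAMRA fluorescence gain over two minutes as APE1 cuts a quenched THF abasic duplex; % is scaled to controls: 0 for no effect and ±100 for the full control effect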)
DNA repair nuclease/redox regulator APEX1 (Homo sapiens), sequence (P27695 whole entry, looked up): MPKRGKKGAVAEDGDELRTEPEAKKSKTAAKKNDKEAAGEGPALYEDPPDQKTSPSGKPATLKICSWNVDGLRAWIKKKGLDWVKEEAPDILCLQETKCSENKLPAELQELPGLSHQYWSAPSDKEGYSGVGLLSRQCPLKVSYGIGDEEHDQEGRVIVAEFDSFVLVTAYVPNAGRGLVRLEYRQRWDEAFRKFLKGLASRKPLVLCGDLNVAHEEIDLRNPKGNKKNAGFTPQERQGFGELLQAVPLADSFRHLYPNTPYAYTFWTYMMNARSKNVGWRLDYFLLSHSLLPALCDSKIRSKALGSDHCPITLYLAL
Outline: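 Human APE1 was preincubated with compound for 15 min at room temperature, then 50 nM (final) THF-abasic double-stranded DNA substrate bearing 5'-TAMRA and 3'-BHQ-2 was added. Incision-driven fluorescence rise (ex 525/em 598 nm) was read kinetically.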

[17] = Counterscreen for APE1 Inhibitors: Fluorescent Dye Displacement Validation Assay (AID 1707);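 also: plate controls were ThO with dsDNA and no compound for no effect and ThO without dsDNA for full effect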
Outline: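 Counterscreen flags promiscuous DNA binders: compounds displacing ThO from duplex DNA (abasic THF site, 50 nM) reduce 540 nm emission (480 nm excitation). ThO 250 nM final; Tris-HCl pH 7.5 with NaCl, MgCl2 and Tween-20.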

[18] = biological target: Endonuclease 4 (Escherichia coli (strain K12)) (UniProt P0A6C1); assay: Counterscreen for APE1 Inhibitors: qHTS Validation Assay for Inhibitors of Endonuclease IV (AID 1708); also: % is scaled to controls: 0 for no effect and ±100 for the full control effect
Outline: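 Enzyme (2 nM) + compound, 15 min RT; add 50 nM TAMRA/BHQ-2 THF-site dsDNA; kinetic read ex525/em598, 3 reads/60 s; activity = read 3 − read 1. Buffer Tris pH 7.5, 50 mM NaCl, 2 mM MgCl2, DTT, Tween-20.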

[19] = qHTS for differential inhibitors of proliferation of Plasmodium falciparum line Dd2 (AID 1882); settings: Potency: Plasmodium falciparum Dd2 proliferation inhibition;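 also: plate controls were DMSO vehicle for no effect and 0.29 µM artemisinin for full effect; nearly all actives have a fitted effect of over 65% in size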
Outline: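 SYBR Green DNA fluorescence (ex 485, em 535 nm) after overnight lysis quantifies parasite growth; compound exposure lasted 72 h at 37 C on infected red cells at 2.5% hematocrit, 0.3% parasitemia (final). Artemisinin 0.29 uM and vehicle wells define normalization.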

[20] = qHTS for differential inhibitors of proliferation of Plasmodium falciparum line W2 (AID 1883); settings: Potency: Plasmodium falciparum W2 proliferation inhibition;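 also: potency is read from the fitted curve at half-maximal effect; parasites grown with compound for 72 h before lysis and staining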
[21] = qHTS Assay for Modulators of Human Peripheral Myelin Protein 22 (PMP22) Expression/Activity (AID 1967; active = well fitted curve in the direction sought with a large enough effect in the signal ratio; the % refers to the signal ratio;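 also: 0% = untreated cells and 100% end not stated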)
Outline: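 MSC80 mouse Schwann cells stably carrying Pmp22 promoter–green click beetle luciferase plus EF-alpha–red luciferase control were dosed for 24h at 37 °C. Dual-colour luminescence was filter-overlap corrected; %Activity came from green/red ratio versus untreated cells.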

[22] = biological target: Ferritin light chain (Equus caballus) (UniProt P02791); assay: qHTS Validation Assay for Identification of Novel General Anesthetics (AID 2323); also: % is scaled to controls: 0 for no effect and ±100 for the full control effect
Ferritin light chain (Equus caballus), sequence (P02791 2-175 limits assumed): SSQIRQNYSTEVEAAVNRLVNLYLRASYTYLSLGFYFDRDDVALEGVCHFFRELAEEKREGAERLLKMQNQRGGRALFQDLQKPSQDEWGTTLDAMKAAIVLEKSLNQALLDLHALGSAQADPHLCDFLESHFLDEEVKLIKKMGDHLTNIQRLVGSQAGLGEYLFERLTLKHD
Outline: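 Competitive displacement of profluorescent 1-aminoanthracene (1-AMA, 50% saturated solution in PBS) from 10 uM horse-spleen apoferritin. Compounds incubated 10 min at room temperature; fluorescence read at 380 nm excitation/535 nm emission, normalized to free 1-AMA and complex, fitted with four-parameter Hill equation.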

[23] = biological target: ATP-dependent DNA helicase Q1 (Homo sapiens) (UniProt P46063); assay: qHTS Validation Assay for Inhibitors of RecQ-Like Dna Helicase 1 (RECQ1) (AID 2353);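 also: plate controls were DMSO vehicle for no effect and enzyme-free control for full effect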
Outline: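 RECQ1T1 50 nM; forked duplex (20 bp + 30-nt ss tails) 200 nM, ATP 2 mM final; pH 8.0, 2 mM MgCl2, 2.5 ug/ml poly(dI-dC); 15 min compound preincubation; discontinuous kinetic read over 2 h at RT.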

[24] = Validation screen for small molecules that induce DNA re-replication in MCF 10A normal breast cells (AID 463097); also: 0% is about no effect; nearly all actives have a fitted effect of over 60% in size
Outline: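 Readout: Hoechst nuclear fluorescence intensity, 405 ex / 500-530 em, by scanning plate imager; re-replication scored as increase in nuclei with elevated DNA content. Cells exposed to compound 48 hr, 37 C, 5% CO2 beforehand.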

[25] = Quantitative high throughput screen for delayed death inhibitors of the malarial parasite plastid, 48 hour incubation (AID 488752); also: % is scaled to controls: 0 for no effect and ±100 for the full control effect; nearly all actives have a fitted effect of over 65% in size
Outline: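 First, compound was pinned into RPMI 1640 medium containing 0.5% Albumax. Next, reporter-parasite-infected erythrocytes were added to 2% hematocrit and 0.1% parasitemia. After 48 h at 37 C under 5% CO2, luciferase detection reagent was added and luminescence read.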

[26] = biological target: M-phase phosphoprotein 8 (Homo sapiens) (UniProt Q99549); assay: qHTS Validation Assay for Inhibitors for MPP8 Chromodomain Interactions with Methylated Histone Tails (AID 488949);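 also: AlphaScreen signal from MPP8 chromodomain bound to biotinylated H3K9me3 peptide; top concentration of the series differs between compounds; % is scaled to controls: 0 for no effect and ±100 for the full control effect; nearly all actives have a fitted effect of over 55% in size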
Outline: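 MPP8 (50 nM) was preincubated with biotinylated H3(1-18)K9me3 peptide (50 nM) in PBS pH 7.4, 0.01% Tween-20 for 30 min at room temperature, then with compounds for 30 min; binding was detected by AlphaScreen.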

[27] = biological target: Transient receptor potential cation channel subfamily V member 1 (Homo sapiens) (UniProt Q8NER1); assay: HTS Assay for Compounds that Act as Enhancers of the Vanilloid Receptor 1 (AID 488979); also: 0% is about no effect
Transient receptor potential cation channel subfamily V member 1 (Homo sapiens), sequence (Q8NER1 whole entry, looked up): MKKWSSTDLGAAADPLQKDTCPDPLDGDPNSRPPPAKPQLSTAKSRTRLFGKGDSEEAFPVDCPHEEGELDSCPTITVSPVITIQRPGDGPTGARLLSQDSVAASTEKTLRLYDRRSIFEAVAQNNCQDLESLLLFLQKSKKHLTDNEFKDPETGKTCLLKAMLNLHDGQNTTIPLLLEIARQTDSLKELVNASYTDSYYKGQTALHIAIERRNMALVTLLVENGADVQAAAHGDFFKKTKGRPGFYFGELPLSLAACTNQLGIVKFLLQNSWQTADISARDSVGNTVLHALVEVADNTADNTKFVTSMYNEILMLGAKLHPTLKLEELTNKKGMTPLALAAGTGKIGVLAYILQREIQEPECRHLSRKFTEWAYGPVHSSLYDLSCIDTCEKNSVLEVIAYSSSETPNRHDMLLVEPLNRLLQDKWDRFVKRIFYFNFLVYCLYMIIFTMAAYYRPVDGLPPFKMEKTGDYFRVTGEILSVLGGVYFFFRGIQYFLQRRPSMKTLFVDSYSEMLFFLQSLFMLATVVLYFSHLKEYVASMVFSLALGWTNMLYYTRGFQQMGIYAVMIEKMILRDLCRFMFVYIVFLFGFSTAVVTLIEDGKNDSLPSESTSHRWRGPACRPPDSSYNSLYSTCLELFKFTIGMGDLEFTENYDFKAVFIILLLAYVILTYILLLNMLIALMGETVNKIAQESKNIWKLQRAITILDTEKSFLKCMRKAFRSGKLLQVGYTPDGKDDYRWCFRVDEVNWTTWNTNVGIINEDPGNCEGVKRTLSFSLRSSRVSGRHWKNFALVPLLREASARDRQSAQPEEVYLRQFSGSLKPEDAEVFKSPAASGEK
Outline: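 TRPV1-expressing cells loaded with Fluo-8 calcium dye; compounds added and calcium influx read kinetically for 3 min (agonist phase), then capsaicin at EC20 added and read 2 min more for enhancement. Fluorescence ex 480/em 520 nm.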

[28] = biological target: Thyrotropin receptor (Homo sapiens) (UniProt P16473); assay: qHTS Assay for Antagonists of the Thyroid Stimulating Hormone Receptor (AID 488980); also: 0% is about no effect
Thyrotropin receptor (Homo sapiens), sequence (P16473 whole entry, looked up): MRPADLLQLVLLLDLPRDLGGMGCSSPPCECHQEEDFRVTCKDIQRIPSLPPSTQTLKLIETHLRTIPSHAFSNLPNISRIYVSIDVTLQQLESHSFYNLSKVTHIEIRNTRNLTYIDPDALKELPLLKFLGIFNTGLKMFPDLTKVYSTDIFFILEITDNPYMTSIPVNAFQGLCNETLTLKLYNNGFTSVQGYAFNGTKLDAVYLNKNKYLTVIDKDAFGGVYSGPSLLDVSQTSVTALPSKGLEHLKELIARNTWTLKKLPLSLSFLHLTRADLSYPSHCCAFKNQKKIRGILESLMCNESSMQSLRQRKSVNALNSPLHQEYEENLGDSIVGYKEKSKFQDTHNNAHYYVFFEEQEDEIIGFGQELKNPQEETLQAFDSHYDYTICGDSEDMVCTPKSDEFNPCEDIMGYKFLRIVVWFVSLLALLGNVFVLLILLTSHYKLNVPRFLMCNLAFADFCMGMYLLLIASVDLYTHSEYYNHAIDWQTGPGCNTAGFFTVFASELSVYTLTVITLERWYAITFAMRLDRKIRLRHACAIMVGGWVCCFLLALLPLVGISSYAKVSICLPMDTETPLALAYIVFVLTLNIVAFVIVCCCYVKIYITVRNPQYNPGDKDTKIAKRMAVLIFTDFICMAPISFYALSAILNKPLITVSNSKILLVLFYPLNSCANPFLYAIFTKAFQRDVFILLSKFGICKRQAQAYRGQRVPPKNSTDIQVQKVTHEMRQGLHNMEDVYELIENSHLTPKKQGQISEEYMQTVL
Outline: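 HEK293 cells transfected with human TSHR, suspended in HEPES-buffered HBSS with 70 uM RO 20-1724, were treated with compounds plus TSH at EC80 (4 nM final). cAMP was measured by competitive HTRF (cryptate anti-cAMP antibody, cAMP-d2 acceptor).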

[29] = biological target: Thyrotropin-releasing hormone receptor (Homo sapiens) (UniProt P34981); assay: qHTS for Small Molecule Agonists and Allosteric Enhancers of Human TRH Receptor: Validation Screen for Agonists (AID 493127;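 active = calcium activation more than 3 SD above the typical response in the agonist read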;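 also: intracellular calcium rise by fluo-8 fluorescence before TRH EC20 addition; 0% is about no effect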); settings: TRH receptor agonist cell assay; at 2 µM; stronger effect = higher value
Outline: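 Compounds are added by online pintool to dye-loaded TRHR cells while fluorescence is recorded every second. A rise in calcium signal during the agonist read marks activation; a later 10 nM TRH addition (EC20) serves the separate enhancer mode.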

[30] = biological target: Galactokinase (Homo sapiens) (UniProt P51570); assay: qHTS Validation Assay for Inhibitors of Human Galactokinase (GALK) (AID 493189); also: 0% is about no effect
Outline: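 GALK (5 nM) with 35 uM ATP and 100 uM galactose in HEPES pH8.0, MgCl2, NaCl, DTT, BSA; 1 h at room temperature. Residual ATP read by Kinase-Glo Plus luminescence after 10 min.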

[31] = biological target: DNA dC->dU-editing enzyme APOBEC-3G (Homo sapiens) (UniProt Q9HC16); assay: qHTS for inhibitors of Vif-A3G interactions: Validation (AID 588379); also: 0% is about no effect
Outline: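 Yellow fluorescence (Ex 488, Em 500-530) of Vif-coexpressing HeLa A3G-eYFP cells, scanned by Acumen cytometer, reports blocked A3G degradation. Cells plated at 700/well overnight at 37 deg C before compound addition, then a further overnight compound incubation at 37 deg C.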

[32] = biological target: Voltage-gated inwardly rectifying potassium channel KCNH2 (Homo sapiens) (UniProt Q12809); assay: qHTS Assay for Small Molecule Inhibitors of the Human hERG Channel Activity (AID 588834);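 also: top concentration of the series differs between compounds; % is scaled to controls: 0 for no effect and ±100 for the full control effect; lower thallium flux fluorescence means stronger hERG block; nearly all actives have a fitted effect of over 50% in size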
Outline: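 In hERG-transduced U2OS cells, dye-loaded for 1 hr at room temperature in dark, test compounds incubated 10 min at 37 °C before thallium stimulation. AC50 values derived by Hill modelling of concentration-response.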

[33] = test system: Zika virus NS2B-NS3 protease; assay: Primary screen GU AMC qHTS for Zika virus inhibitors (AID 1347154);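 also: 0% = no-inhibitor control and -100% = no-enzyme control; nearly all actives have a fitted effect of over 70% in size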
Outline: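 Unlinked Zika NS2B hydrophilic domain/NS3 protease domain noncovalent complex (25 nM final) in 10 mM Tris-HCl pH 8.0, 0.01% Tween 20, with AMC peptide substrate. Fluorescence (ex 340, em 450 nm) change over 15 min, room temperature; percent inhibition fitted to 4-parameter Hill equation.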

[34] = Primary qHTS for small molecule stabilizers of the endoplasmic reticulum resident proteome: Secreted ER Calcium Modulated Protein (SERCaMP) assay (AID 1508630); also: % is scaled to controls: 0 for no effect and ±100 for the full control effect
Outline: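 The SH-SY5Y reporter protocol was run at 3 concentrations up to 38.3 uM (primary) or 11 concentrations (follow-up): 16 h compound, 100 nM thapsigargin for 4 h, then extracellular luciferase luminescence.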

CP(=O)(O)CCCN
3.46%: max response ([15]; measured here: cell count channel max response)
active: Potency [20] 2.82 µM
inactive: Potency [1] | activity change, negative = inhibition [2] 0.206% | outcome [3] | Potency [4] > 46 µM | Potency [5] > 46 µM | activation [6] 7.54% | Potency [7] | outcome [8] | outcome [9] | outcome [10] | outcome [11] | outcome [12] | outcome [13] | outcome [14] | activity change, negative = inhibition ([15]; at 57.5 µM (top of the series)) -0.195% | Potency [16] | Potency [17] | outcome [18] | Potency [19] | outcome [21] | outcome [22] | Potency [23] | Potency [24] | Potency [25] | Potency [26] | outcome [27] | outcome [28] | activation [29] 1.06% | outcome [30] | Potency [31] | Potency [32] | Potency [33] | Potency [34]
4.47%: max response ([15]; measured here: lipid channel max response)
